Measurements taken from ChEMBL document CHEMBL1157539, “Thousands of chemical starting points for antimalarial lead identification” (Nature, 2010).

These compounds were tested on HepG2 (assay: GSK_TCMDC: Percent inhibition of human HepG2 cell line. Test compounds present at 10uM.).
Type: functional
Compound O=C(NCCc1ccc(Cl)c(Cl)c1)[C@@H]1CCCN1C(=O)c1ccc(O)c(-c2cccc(C(F)(F)F)c2)c1 has an Inhibition of 0%. With Cc1cc(N/N=C/c2ccccc2[N+](=O)[O-])c2ccccc2n1 the Inhibition was 10%. With CCCCCN1CCCC1CNS(=O)(=O)c1ccc(C(=O)Nc2ccc(C(F)(F)F)cc2)cc1.O=C(O)C(F)(F)F (stereo not given) the Inhibition was 19%. Cl.Cn1ncc2c3c(CCN4CCC(NCc5ccc6c(c5)NC(=O)CO6)CC4)c(Cl)cnc3ccc21 showed an Inhibition of 18%. Work on ON=C(c1nc2ccccc2[nH]1)c1nc2ccccc2[nH]1 yielded an Inhibition of 36%. COc1ccc(C(=O)C2CCN(CCCCNC(=O)c3ccc(NC(=O)c4cc(Cl)cc(Cl)c4)cc3)CC2)cc1 was tested, and the Inhibition was 35%. COc1cccc(CN2CCCN(Cc3cccc(NC(=O)c4cc5ccccc5s4)c3)CC2)c1.O=C(O)C(F)(F)F gave an Inhibition of 17%. With COc1ccc(Nc2cc(C)c3cc(NC(=O)c4ccncc4)ccc3n2)cc1 the Inhibition was 0%. Compound CC(C)(CNCCOc1ccc(Cl)cc1)c1nc(-c2ccnc(N)n2)c(-c2ccc(Cl)c(O)c2)[nH]1.Cl has an Inhibition of 45%. Compound O=C(/C=C/c1ccc(Cl)c(Cl)c1)NCCCCCN1CCC(NC(=S)Nc2ccc(F)cc2F)CC1 has an Inhibition of 20%. Work on CC(C)NC[C@@H](O)[C@H](Cc1ccccc1)NC(=O)c1cc2c3c(c1)c(C(C)C)cn3CCS(=O)(=O)N2C.O=CO yielded an Inhibition of 5%. CC(=O)Nc1ccc(C(=O)Nc2cccc(-c3cccc(-c4nc5cccc(C)c5[nH]4)c3)c2)cn1 gave an Inhibition of 16%. Compound CCCCN(CCCC)/C(=N/C(=N)Nc1ccc(Cl)cc1)NCCCCCCN/C(=N\C(=N)Nc1ccc(Cl)cc1)N(CCCC)CCCC has an Inhibition of 0%. For CCCN(CCC)CC(O)COc1ccccc1C(=O)Nc1ccccc1 (stereo not given), the Inhibition was 6%. Work on CN1CCC(N2CCN(Cc3ccc(-c4ccc(-c5nc6ccccc6[nH]5)s4)cc3)CC2)CC1.O=C(O)C(F)(F)F yielded an Inhibition of 62%. In the case of N#Cc1cccc(C(=O)Nc2cccc(-c3ccc(C(=O)Nc4cccnc4)cc3)c2)c1, the Inhibition is reported as 39%. CC(=O)Nc1ccc(CN2Cc3ccc(NC(=O)Nc4ccc(Oc5ccccc5)cc4)cc3C2)s1 gave an Inhibition of 9%. Work on CCC(C)OC(=O)C1=C(C)NC2=C(C(=O)CC(c3ccc(OC)c(OC)c3)C2)C1c1ccc(C)o1 (stereo not given) yielded an Inhibition of 6%. For Cc1ccc2[nH]c(-c3ccc(C=CC(=O)NCc4ccc(Cl)c(Cl)c4)cc3)nc2c1, the Inhibition was 5%. Work on CCNc1cc(C(=O)N[C@@H](Cc2ccccc2)[C@H](O)CNCCC(C)c2ccccc2)cc(N2CCCC2=O)c1.O=C(O)C(F)(F)F (stereo not given in full) yielded an Inhibition of 0%. Work on CC1CCCN(c2ccc(NC(=O)c3cccs3)cc2[N+](=O)[O-])C1 (stereo not given) yielded an Inhibition of 14%. COC(=O)c1cccc(N2CCN(CCCNC(=O)/C(=C/C=C/c3cc4cc(Cl)c(Cl)cc4[nH]3)OC)CC2)c1.Cl showed an Inhibition of 38%. Work on O=[N+]([O-])c1ccc(C2=NN(S(=O)(=O)c3c(Cl)cc(Cl)cc3Cl)CCCC2)cc1 yielded an Inhibition of 5%. CCCN(C(=O)c1ccccc1C)c1nnc(-c2cccc(C)c2)s1 gave an Inhibition of 8%. Work on COc1ccccc1-c1cccc(-c2cccc(NC(=O)c3ccc([N+](=O)[O-])o3)c2)n1 yielded an Inhibition of 78%. With FC(F)(F)c1ccc2[nH]c(-c3ccc(-c4ccc(CNCCN5CCNCC5)cc4)cc3)nc2c1.O=C(O)C(F)(F)F the Inhibition was 13%. O=C(NC1CC1)c1ccc(N2CCCC(COc3ccccc3F)C2)nc1 (stereo not given) gave an Inhibition of 8%. Compound COc1ccc(Cl)cc1NC(=O)CN(C)C(=O)c1cnn(-c2ccccc2)n1 has an Inhibition of 0%. With C(=C(c1cccs1)c1cccs1)c1ccc(CNC2CCN(Cc3ccccc3)CC2)cc1.Cl the Inhibition was 40%. In the case of Cc1cccc(C)c1N1CCN(C2CCC(NC(=O)c3cc4ccccc4[nH]3)CC2)CC1 (stereo not given), the Inhibition is reported as 31%. Work on COc1ccc(CCN(C)CCOc2ccc(NC(=O)COc3ccc4sc5ccccc5c(=O)c4c3)cc2)cc1OC yielded an Inhibition of 99%. With Cc1[nH]c(C)c(-c2ccc(-c3ccc(C(F)F)cc3)nc2)c(=O)c1Cl the Inhibition was 0%. Compound CN1CC[C@@H](Oc2cc(NC(=O)Nc3ccc(Cl)c(C(F)(F)F)c3)ccc2Cl)C1 has an Inhibition of 17%. With N#Cc1cc(C(=O)Nc2ccccc2)c(N)nc1SCC(=O)Nc1ccc(Br)cc1 the Inhibition was 11%. CN1CCC(Oc2ccc(NC(=O)c3ccc4c(=O)n(Cc5ccccc5)cnc4c3)cc2Cl)CC1 was tested, and the Inhibition was 23%. In the case of O=C(C=Cc1ccc(Cl)c(Cl)c1)NCCCCCN1CCC(CCCNC(=O)c2ccc3c(c2)OCO3)CC1, the Inhibition is reported as 38%. Compound N#Cc1ccc(N/C(=N\c2ccc(-c3ccccc3)cc2)NCCc2c[nH]c3ccccc23)c(O)c1 has an Inhibition of 6%. In the case of O=C(Cn1cnc2c(nnn2Cc2ccccc2F)c1=O)Nc1ccc2c(c1)OCCO2, the Inhibition is reported as 0%. For CN(C)CCCOc1ccc(CN2CC[C@H](NC(=O)c3ccc(Cl)c(Cl)c3)C2)c2ccccc12.O=C(O)C(F)(F)F, the Inhibition was 81%. Work on c1ccc2oc(-c3cc4ccncc4cc3OC3CCNCC3)cc2c1 yielded an Inhibition of 11%.
